Tau fluor counter: counter-screen for tau fibril formation inhibitors; tau K18 P301L Alexa594 fluorescence, heparin fibrillization; Potency, µM (series often up to 57.7 µM); 280,000 tested, 0.93% active; AID 1463; note: nearly all actives have a fitted effect of over 55% in size
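Human K18 P301L tau (15 uM unlabeled plus 0.24 uM Alexa 594-labeled, final) in 100 mM sodium acetate pH 7 was mixed with compound and 20 uM heparin and incubated 6 hr at 37 C.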
Tau ThT inhib: blocks human tau fibril formation measured by thioflavin T; 270,000 tested, 2.1% active; P10636; Potency, µM (top dose mostly 57.4 µM), most hits filed as inhibitors; recombinant tau K18 P301L, heparin-induced fibrillization, ThT fluorescence; note: nearly all actives have a fitted effect of over 55% in size
Target sequence (P10636 561-689 P618L limits assumed): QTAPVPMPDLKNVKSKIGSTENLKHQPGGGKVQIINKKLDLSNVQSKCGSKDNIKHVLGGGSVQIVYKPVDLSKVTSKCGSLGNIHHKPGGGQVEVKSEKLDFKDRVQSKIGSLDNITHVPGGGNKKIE
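Fibril formation assay: tau K18 P301L at 15 uM with trace Alexa 594 label, heparin inducer 20 uM, pH 7 sodium acetate buffer, 37 C for 6 hr; endpoint ThT signal.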
Tau fibril FP: tau fibrillization inhibition (FP); P10636; K18 P301L tau heparin fibrillization, Alexa594 FP, 6 h; Potency, µM (titrated, usually from 57.7 µM), hits mostly inhibitors; 280,000 tested, 0.39% active; AID 1468; note: nearly all actives have a fitted effect of over 55% in size
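Quantitative HTS format: compounds meet 15 uM recombinant K18 P301L tau and Alexa 594-tau tracer in 100 mM sodium acetate pH 7; 20 uM heparin triggers fibrillization at 37 C over 6 hr; FP gives the signal.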
Sfp PPTase inh: Sfp phosphopantetheinyl transferase inhibition; Biochemical Sfp PPTase activity, qHTS; Potency, µM, most hits filed as inhibitors; 310,000 tested, 3.5% active; AID 1490;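 note: the enzyme is Sfp with the accession as filed and its product quenches rhodamine fluorescence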
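Buffer: 50 mM Hepes-Na pH 7.6, 10 mM MgCl2, 0.01% Nonidet P-40, 0.01% BSA. Enzyme 15 nM, pre-exposed to compound 15 min; substrates then added and fluorescence change tracked over 30 min.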
G9a block: inhibitors of human histone lysine methyltransferase G9a. Q96KQ7. G9a H3K9 monomethylation, AlphaScreen, 2 h. Potency, µM (titrated, usually from 102 µM), actives largely listed as inhibitors. 350,000 tested, 8.8% active. AID 504332; note: nearly all actives have a fitted effect of over 75% in size
Target sequence (Q96KQ7 913-1193 limits assumed): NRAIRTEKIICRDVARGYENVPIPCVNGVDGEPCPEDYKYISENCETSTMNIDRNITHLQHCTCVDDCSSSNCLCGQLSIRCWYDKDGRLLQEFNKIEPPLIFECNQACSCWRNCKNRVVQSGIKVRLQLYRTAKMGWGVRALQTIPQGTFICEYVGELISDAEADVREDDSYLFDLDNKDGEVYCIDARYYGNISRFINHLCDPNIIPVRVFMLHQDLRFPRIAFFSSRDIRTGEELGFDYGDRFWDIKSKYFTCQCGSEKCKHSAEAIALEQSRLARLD
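Chemiluminescent proximity detection of H3K9 monomethylation, read after 10 min bead incubation in the dark. Reaction: 20 nM G9a, 500 nM biotin-H3K9 peptide, 20 uM SAM cofactor, 2 h, room temperature, following 15 min enzyme-compound preincubation.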
Coupling enz: coupling enzyme interference in Giardia aldolase counter-screen. coupling enzyme system counterscreen, AmpLite Red fluorescence. activity change, negative = inhibition, % at 58.2 µM, hits read low. 290,000 tested, 0.67% active; in the data active = activity change below about -30%
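Counterscreen of the coupled detection system alone, without aldolase: glyceraldehyde-3-phosphate coupling enzymes plus AmpLite Red readout. Compounds at 57.5 uM final, 10 min RT preincubation, 20 min RT reaction, fluorescence 525/598 nm.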
A number is an active result; n = inactive; u = inconclusive; x = not tested or not shown; [ ] = another dose, or the depositor's remark. A selection: hits, their analogues and other compounds. The true share with any hit is near 11%. Unless noted, calls come from the whole dose curve; as a rule, active = well fitted curve in the direction sought with a large enough effect; inconclusive = small, poorly fitted or top-dose-only effect, or another doubt; inactive = no such curve, though single readings can be large; an effect the other way counts as inactive or inconclusive.

SMILES	Tau fluor counter	Tau ThT inhib	Tau fibril FP	Sfp PPTase inh	G9a block	Coupling enz
Oc1cc2c(cc1O)[C@@H](c1ccccc1)CNCC2	n	n	n	20µM	8.9µM	n
O=C(CSc1nc2c([nH]c3ccccc32)c(=O)n1-c1ccccc1)N1CCCCCC1	n	n	n	x	n	x
CC(=O)N1CCc2[nH]c3ccc(C)cc3c2C1	x	x	x	n	n[2.33 µM]	n
O=c1cc(-c2cccc3ccccc23)[nH][nH]1	n	n	n	n	n	n
CCOc1ccc(CNC(=O)CN2C(=O)CCn3nc(-c4cn(C)c5ccccc45)cc32)cc1OC	n	n	n	x	n	x
COc1cc2c(cc1OC)CC(=O)N(C)CC2	n	n	n	n	n	n
CCCCCc1cc(=O)oc2c(C(CCN3CCCC(C)C3)c3ccc4c(c3)OCO4)c(OC)cc(OC)c12 (centres undefined)	n	u	n	n	u	n
COc1ccc(OC)c(S(=O)(=O)Nc2ccc(O)c3ccccc23)c1	28.2µM[quencher]	25.1µM	u	20µM	5.62µM	-58.1
CCCn1c(-c2ccc(F)cc2)nc2c(N3CCN(CCC(=O)OCC)CC3)nc(C)nc21	n	n	n	n	x	n
O=C(O)c1cc(N=Nc2c(O)ccc3ccccc23)cc(C(=O)O)c1	n	16µM	n	n	u	n
CCCn1c(N)c(N(CCOC)C(=O)c2cc(-c3ccco3)nc3ccccc23)c(=O)[nH]c1=O	x	x	x	44.7µM	39.8µM	x
N#C/C(=C\c1ccc(OCc2ccccc2)cc1)C(=O)Nc1ccc(C(=O)O)cc1	x	x	x	u	89µM	n
CC1=C(C(=O)OC2CCCCC2)C(c2ccccc2Br)NC(=O)N1 (centres undefined)	x	x	x	n	u	n
CCc1ccc(C(=O)Cn2ccsc2=N)cc1	x	x	x	n	50µM	n
O=C1CCCC2=C1C(c1cccs1)Nc1ccc3ncccc3c12 (centres undefined)	n	n	n	n	n[12.7 µM]	n
Cc1ccc(NC(=O)Cn2c(=S)[nH]c3ccccc32)cc1	n	u	n	45µM	3.5µM	n
CC(=O)N1CCN(C(=O)CSc2nc3c(cnn3-c3ccccc3)c(=O)[nH]2)CC1	n	n	n	n	n	n
CCOC(=O)c1cccc(NC(=O)/C=C/c2ccc3c(c2)OCO3)c1	u	n	u	79.4µM	n	n
Cc1ccc(C(=O)NC(=S)Nc2ccc(N3CCOCC3)cc2)cc1C	u	u	n	n	u	n
COc1cc(OC)nc(NC(=O)CN2CCN(c3ccc(F)cc3)CC2)n1	n	n	n	n	n[12.7 µM]	n
C=CCOc1ccc(C2NC(=S)NC3=C2CCc2ccccc23)cc1 (centres undefined)	n	u	n	n	22µM	n
Cc1cccc(C(=O)NC2CCN(C(=O)Nc3ccc(F)cc3)CC2)c1	x	x	x	n	79µM	n
COc1ccc(N2CCN(C(=O)Cc3coc4cc(C)ccc34)CC2)cc1	n	u	n	n	44.7µM	n
O=C(Nc1ccc(Cl)cc1)c1cnn2c1NC(c1ccccc1)=CC2c1ccccc1 (centres undefined)	10µM[quencher]	u	u	x	10µM	x
O=C1c2ccccc2C(=O)C1(c1ccccc1)N1CCN(c2cccc(Cl)c2)CC1	n	n	n	x	6.3µM	x
SMILES	Tau fluor counter	Tau ThT inhib	Tau fibril FP	Sfp PPTase inh	G9a block	Coupling enz
Cc1ccc(CNC(=O)CCc2nnc(Cc3ccc(-c4ccccc4)cc3)o2)o1	n	n	n	22µM	n	n
CCOc1ccc(-c2nc(C#N)c(N3CCOCC3)o2)cc1	n	n	n	n	u	n
CCOc1cc(N2CCOCC2)c(OCC)cc1NC(C)C(=O)N1CCN(CC)CC1 (centres undefined)	u	15.8µM	u	35.5µM	3.98µM	-42.8
Cc1nn(-c2ccccc2)c(Cl)c1C1C(C#N)=C(N)Oc2c1c(C)nn2-c1ccccc1 (centres undefined)	u	u	n	n	x	n
CCOc1ccc2cc(/C=C/C(=O)c3ccco3)c(Cl)nc2c1	n	u	n	n	u	n
Cc1cccc(NC(=O)c2ccc3nc(CCc4ccccc4)oc3c2)c1C	n	u	n	x	n	x
CN(C)/N=C/c1c(O)ccc2ccccc12	u	u	n	n	10µM	n
COc1ccc(C2c3cccn3CCN2S(=O)(=O)c2ccc([N+](=O)[O-])cc2)cc1 (centres undefined)	u	u	n	x	13µM	x
CC(OC(=O)c1cccs1)C(=O)NCc1ccco1 (centres undefined)	n	n	n	n	n	n
CSc1nnc(-c2cc[n+](C)cc2)n1CCO	n	n	n	n	7.9µM	n
COC(=O)c1ccc(NC(=S)Nc2ccccn2)cc1	n	n	n	n	u	n
O=C(NC1=C(Nc2ccc(Cl)cc2)C(=O)c2ccccc2C1=O)c1ccccc1	u	18µM	n	56µM	7.9µM	-30
CN(C)c1ccc(C(=O)/C=C/c2ccc(Br)cc2)cc1	n	u	n	n	u	n
CC(=O)Nc1ccc(NC(=O)Cc2ccc(S(=O)(=O)N3CCCCC3)s2)cc1	u	u	n	n	u	n
O=C(C[n+]1ccccc1)N/N=C/c1ccccc1C(F)(F)F	x	x	x	n	n	n
Cc1ccc(NC(=S)Nc2ccc(C(C)C)cc2)cc1S(=O)(=O)N1CCCCCC1	7.9µM[quencher]	n	13µM	56µM	45µM	n
Cc1ccc(C)c(OCC(=O)Nc2ccc(N3CCOCC3)cc2)c1	n	u	n	n	32µM	n
COc1ccccc1/C(C)=N/Oc1cc(N)cc([N+](=O)[O-])c1	x	x	x	x	n[12.7 µM]	x
COc1ccc(CNC(=O)C2CCN(C(=O)c3ccc(-n4ccc5ccccc54)s3)CC2)cc1	n	n	n	x	n	x
O=C(Nc1c(F)cc(F)cc1Br)c1ccco1	n	n	n	50µM	u	n
COc1ccc(OC)c(-n2c(=O)[nH]c3cc(C(=O)NCCc4ccc(OC)c(OC)c4)ccc3c2=O)c1	n	n	n	x	n	x

High-throughput results as filed in PubChem.
